Reference: the supplement of paper PMC12669032
“And” between values parts separate entries of the source, which are not always exact repeats. Identical values can stand only once.

Key:
Assay in all cases: growth AUC relative to DMSO control (median of replicates) (fraction); higher = more growth (less inhibition), active = hit call of the paper
Conditions in all cases: 20 µM; 24 h;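 active = AUC reduced over 20% with Padj below 0.05 in at least 2 of 3 replicates; inactive = otherwise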
Akkermansia muciniphila = tested on: Akkermansia muciniphila
How it was run: (§1)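 Gut bacterial monocultures were grown anaerobically at 37 °C in mGAM, starting at OD600 0.05, with 20 µM compound (1% DMSO) in round-bottom 96-well plates under pierced gas-permeable seals. OD600 was read hourly for 24 h. Area under the growth curve (minimum OD set to 0) was normalised to the plate median of DMSO controls, or to row and column medians on the industrial chemical plate. The value is the median of three biological replicates grown on separate days.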

Bacteroides caccae = tested on: Bacteroides caccae
How it was run: as §1

Bacteroides clarus = tested on: Bacteroides clarus
How it was run: as §1

Bacteroides dorei = tested on: Bacteroides dorei
How it was run: as §1

Bacteroides stercoris = tested on: Bacteroides stercoris
How it was run: as §1

[1] = tested on: Bacteroides thetaiotaomicron
How it was run: as §1

Bacteroides uniformis = tested on: Bacteroides uniformis
How it was run: as §1

[2] = tested on: Bifidobacterium longum subsp. longum
How it was run: as §1

Clostridium difficile = tested on: Clostridium difficile
How it was run: as §1

Collinsella aerofaciens = tested on: Collinsella aerofaciens
How it was run: as §1

Measured: growth AUC

Nc1cc(Cl)cc(Cl)c1
inactive: Akkermansia muciniphila 1.1 | Bacteroides caccae 0.895 | Bacteroides clarus 1.04 | Bacteroides dorei 1.03 | Bacteroides stercoris 1.33 | [1] 1.01 | Bacteroides uniformis 1.04 | [2] 1.08 | Clostridium difficile 1 | Collinsella aerofaciens 0.984

CCOC(=O)C(SP(=S)(OC)OC)c1ccccc1 (stereo not given)
inactive: Akkermansia muciniphila 0.867 | Bacteroides caccae 0.974 | Bacteroides clarus 0.933 | Bacteroides dorei 0.973 | Bacteroides stercoris 0.986 | [1] 0.938 | Bacteroides uniformis 0.929 | [2] 1 | Clostridium difficile 1.04 | Collinsella aerofaciens 1

CC1(C)C(/C=C(\Cl)c2ccc(Cl)cc2)C1C(=O)OC(C#N)c1ccc(F)c(Oc2ccccc2)c1 (stereo not given)
inactive: Akkermansia muciniphila 0.965 | Bacteroides caccae 0.993 | Bacteroides clarus 0.985 | Bacteroides dorei 1.04 | Bacteroides stercoris 1 | [1] 1 | Bacteroides uniformis 0.99 | [2] 0.94 | Clostridium difficile 1.09 | Collinsella aerofaciens 1.04

CC(=NC#N)N(C)Cc1ccc(Cl)nc1
inactive: Akkermansia muciniphila 0.993 and 0.945 | Bacteroides caccae 0.979 and 0.959 | Bacteroides clarus 1.02 and 0.96 | Bacteroides dorei 0.993 and 1.01 | Bacteroides stercoris 1.08 and 0.985 | [1] 0.987 and 0.95 | Bacteroides uniformis 1 and 0.993 | [2] 1.03 and 0.979 | Clostridium difficile 0.986 and 1 | Collinsella aerofaciens 1.02

CCOP(=S)(OCC)Oc1ccc(Cl)cc1Cl
inactive: Akkermansia muciniphila 0.962 | Bacteroides caccae 1.03 | Bacteroides clarus 0.963 | Bacteroides dorei 1.02 | Bacteroides stercoris 1.04 | [1] 0.979 | Bacteroides uniformis 0.987 | [2] 1.04 | Clostridium difficile 1.02 | Collinsella aerofaciens 1.04

CCOP(=S)(OCC)SCSC(C)(C)C
inactive: Akkermansia muciniphila 1.04 | Bacteroides caccae 0.964 | Bacteroides clarus 1.01 | Bacteroides dorei 0.963 | Bacteroides stercoris 0.988 | [1] 0.998 | Bacteroides uniformis 1.02 | [2] 1.13 | Clostridium difficile 0.888 | Collinsella aerofaciens 0.96

CC1(C)CON(Cc2ccccc2Cl)C1=O
inactive: Akkermansia muciniphila 1.11 | Bacteroides caccae 0.927 | Bacteroides clarus 1.01 | Bacteroides dorei 0.917 | Bacteroides stercoris 0.996 | [1] 0.98 | Bacteroides uniformis 0.949 | [2] 0.938 | Clostridium difficile 0.977 | Collinsella aerofaciens 0.947

Nc1cc(Cl)cc(C(=O)O)c1Cl
inactive: Akkermansia muciniphila 1.03 | Bacteroides caccae 0.975 | Bacteroides clarus 1.02 | Bacteroides dorei 1.04 | Bacteroides stercoris 1.06 | [1] 1 | Bacteroides uniformis 0.958 | [2] 1.04 | Clostridium difficile 1.01 | Collinsella aerofaciens 1.06

O=NN(CCO)CCO
inactive: Akkermansia muciniphila 1.01 | Bacteroides caccae 1.01 | Bacteroides clarus 1.02 | Bacteroides dorei 0.979 | Bacteroides stercoris 1.18 | [1] 1.01 | Bacteroides uniformis 1.02 | [2] 0.837 | Clostridium difficile 1.01 | Collinsella aerofaciens 0.994

ClC1=C(Cl)C2(Cl)C3C4C=CC(C4)C3C1(Cl)C2(Cl)Cl (stereo not given)
inactive: Akkermansia muciniphila 1.11 | Bacteroides caccae 1.02 | Bacteroides clarus 0.987 | Bacteroides dorei 1.01 | Bacteroides stercoris 1.02 | [1] 1.03 | Bacteroides uniformis 1.01 | [2] 0.998 | Clostridium difficile 1.02 | Collinsella aerofaciens 1.01

CNC(=O)O/N=C/C(C)(C)S(C)=O (stereo not given)
inactive: Akkermansia muciniphila 0.978 | Bacteroides caccae 1.04 | Bacteroides clarus 0.991 | Bacteroides dorei 1.01 | Bacteroides stercoris 1.02 | [1] 0.988 | Bacteroides uniformis 1.03 | [2] 0.935 | Clostridium difficile 1.01 | Collinsella aerofaciens 1.02

N#Cc1nn(-c2c(Cl)cc(C(F)(F)F)cc2Cl)c(N)c1S(=O)(=O)C(F)(F)F
inactive: Akkermansia muciniphila 1.09 | Bacteroides caccae 0.823 | Bacteroides clarus 0.966 | Bacteroides dorei 0.961 | Bacteroides stercoris 1.16 | [1] 0.996 | Bacteroides uniformis 0.961 | [2] 0.936 | Clostridium difficile 0.866 | Collinsella aerofaciens 1.03

C=C(C)CN(CC)c1c([N+](=O)[O-])cc(C(F)(F)F)cc1[N+](=O)[O-]
inactive: Akkermansia muciniphila 0.843 | Bacteroides caccae 1.02 | Bacteroides clarus 0.965 | Bacteroides dorei 1.02 | Bacteroides stercoris 0.926 | [1] 0.998 | Bacteroides uniformis 0.968 | [2] 0.933 | Clostridium difficile 1.04 | Collinsella aerofaciens 1

CCCSP(=S)(OCC)Oc1ccc(SC)cc1 (stereo not given)
inactive: Akkermansia muciniphila 0.897 | Bacteroides caccae 0.998 | Bacteroides clarus 0.958 | Bacteroides dorei 1 | Bacteroides stercoris 1.06 | [1] 0.979 | Bacteroides uniformis 0.998 | [2] 0.971 | Clostridium difficile 1.01 | Collinsella aerofaciens 1.04

COP(=S)(OC)SC(CC(=O)O)C(=O)O (stereo not given)
inactive: Akkermansia muciniphila 0.974 | Bacteroides caccae 1.01 | Bacteroides clarus 0.963 | Bacteroides dorei 0.986 | Bacteroides stercoris 1.06 | [1] 0.991 | Bacteroides uniformis 0.99 | [2] 1.01 | Clostridium difficile 1 | Collinsella aerofaciens 1.05

CCOP(=O)(SC(C)CC)N1CCSC1=O (stereo not given)
inactive: Akkermansia muciniphila 0.9 | Bacteroides caccae 1.02 | Bacteroides clarus 0.977 | Bacteroides dorei 1 | Bacteroides stercoris 1.07 | [1] 0.992 | Bacteroides uniformis 0.996 | [2] 1.02 | Clostridium difficile 1.02 | Collinsella aerofaciens 1.05

CNC(=O)Oc1cccc(N=CN(C)C)c1.Cl
inactive: Akkermansia muciniphila 1.18 | Bacteroides caccae 1.03 | Bacteroides clarus 1.03 | Bacteroides dorei 1.02 | Bacteroides stercoris 1.12 | [1] 1.02 | Bacteroides uniformis 0.993 | [2] 1.06 | Clostridium difficile 1.02 | Collinsella aerofaciens 1.04

CC1(C)CCC(Cc2ccc(Cl)cc2)C1(O)Cn1cncn1 (stereo not given)
inactive: Akkermansia muciniphila 1.01 | Bacteroides caccae 0.874 | Bacteroides clarus 0.925 | Bacteroides dorei 0.98 | Bacteroides stercoris 1.35 | [1] 0.93 | Bacteroides uniformis 0.937 | [2] 1.03 | Clostridium difficile 0.973 | Collinsella aerofaciens 0.95

O=C(O)COc1ccc(Cl)cc1Cl
inactive: Akkermansia muciniphila 0.866 | Bacteroides caccae 1.03 | Bacteroides clarus 0.979 | Bacteroides dorei 0.996 | Bacteroides stercoris 0.986 | [1] 1 | Bacteroides uniformis 0.998 | [2] 1 | Clostridium difficile 1.02 | Collinsella aerofaciens 0.988

CCOCN(C(=O)CCl)c1c(C)cccc1CC
inactive: Akkermansia muciniphila 0.969 | Bacteroides caccae 1.01 | Bacteroides clarus 0.995 | Bacteroides dorei 1.04 | Bacteroides stercoris 1 | [1] 0.967 | Bacteroides uniformis 0.968 | [2] 0.986 | Clostridium difficile 0.983 | Collinsella aerofaciens 1.03

NC(=S)c1c(Cl)cccc1Cl
inactive: Akkermansia muciniphila 0.917 | Bacteroides caccae 0.943 | Bacteroides clarus 0.97 | Bacteroides dorei 0.935 | Bacteroides stercoris 1.01 | [1] 1.03 | Bacteroides uniformis 0.972 | [2] 1.05 | Clostridium difficile 1.02 | Collinsella aerofaciens 0.962

COC(=O)c1ccccc1CS(=O)(=O)NC(=O)Nc1nc(OC)cc(OC)n1
inactive: Akkermansia muciniphila 0.94 | Bacteroides caccae 1.02 | Bacteroides clarus 0.972 | Bacteroides dorei 0.985 | Bacteroides stercoris 0.969 | [1] 1.02 | Bacteroides uniformis 1.01 | [2] 1.05 | Clostridium difficile 1.02 | Collinsella aerofaciens 0.956

COP(=O)(NC(C)=O)SC (stereo not given)
inactive: Akkermansia muciniphila 0.941 | Bacteroides caccae 1.01 | Bacteroides clarus 0.993 | Bacteroides dorei 0.992 | Bacteroides stercoris 1.02 | [1] 0.978 | Bacteroides uniformis 0.979 | [2] 0.96 | Clostridium difficile 1.01 | Collinsella aerofaciens 1.04

CCS(=O)(=O)Oc1ccc2c(c1)C(C)(C)CO2
inactive: Akkermansia muciniphila 0.972 | Bacteroides caccae 1 | Bacteroides clarus 0.967 | Bacteroides dorei 1.01 | Bacteroides stercoris 1.01 | [1] 0.99 | Bacteroides uniformis 1.01 | [2] 1.04 | Clostridium difficile 1.03 | Collinsella aerofaciens 1.01

ClC1(Cl)C2(Cl)C3(Cl)C4(Cl)C(Cl)(Cl)C5(Cl)C3(Cl)C1(Cl)C5(Cl)C24Cl (stereo not given)
inactive: Akkermansia muciniphila 0.866 | Bacteroides caccae 0.966 | Bacteroides clarus 0.972 | Bacteroides dorei 1.01 | Bacteroides stercoris 1.06 | [1] 1 | Bacteroides uniformis 0.937 | [2] 0.846 | Clostridium difficile 1 | Collinsella aerofaciens 0.94

CCOc1cc(OP(=S)(OC)OC)nc(CC)n1
inactive: Akkermansia muciniphila 0.924 | Bacteroides caccae 1.03 | Bacteroides clarus 1 | Bacteroides dorei 1.01 | Bacteroides stercoris 1.13 | [1] 0.994 | Bacteroides uniformis 0.996 | [2] 1.01 | Clostridium difficile 0.997 | Collinsella aerofaciens 1.03

Nc1nc(N)nc(NC2CC2)n1
inactive: Akkermansia muciniphila 0.99 | Bacteroides caccae 0.989 | Bacteroides clarus 1.02 | Bacteroides dorei 1.01 | Bacteroides stercoris 1.04 | [1] 1 | Bacteroides uniformis 0.991 | [2] 1.01 | Clostridium difficile 1.02 | Collinsella aerofaciens 0.999

CCNC(=O)NC(=O)/C(C#N)=N/OC
inactive: Akkermansia muciniphila 0.998 | Bacteroides caccae 1 | Bacteroides clarus 1 | Bacteroides dorei 0.983 | Bacteroides stercoris 1.08 | [1] 1 | Bacteroides uniformis 0.956 | [2] 0.901 | Clostridium difficile 0.965 | Collinsella aerofaciens 1.07

Clc1ccc(C(c2ccc(Cl)cc2)C(Cl)Cl)cc1
active: Bacteroides stercoris 0.662
inactive: Akkermansia muciniphila 1.03 | Bacteroides caccae 0.927 | Bacteroides clarus 0.899 | Bacteroides dorei 0.888 | [1] 0.933 | Bacteroides uniformis 0.984 | [2] 1.06 | Clostridium difficile 1.03 | Collinsella aerofaciens 0.873
